From PubChem BioAssay (NCI)
This is part of a sample that, as a whole, favours compounds with a hit. Of some 83,000 tested, about 20% had one in any assay.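 96-well plates, one dose, 48 hours. Percent growth reported; active if below 10.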 A number with no mark means an inactive call. The source made the active and inactive calls.

Tests used:
Experiment in all cases: NCI-60 one-dose screen, 48 h (100 = growth as untreated, 0 = no growth, -100 = all killed)
[1] = tested on: DU-145 prostate; details: 10 µM unless noted
[2] = tested on: K-562 leukemia; details: 10 µM unless noted
[3] = tested on: MALME-3M melanoma; details: 10 µM unless noted
[4] = tested on: MDA-MB-231 breast; details: 10 µM unless noted
[5] = tested on: RXF 393 renal; details: 10 µM unless noted
[6] = tested on: SF-268 CNS; details: 10 µM unless noted
[7] = tested on: SF-295 CNS; details: 10 µM unless noted
[8] = tested on: SF-539 CNS; details: 10 µM unless noted
[9] = tested on: UACC-257 melanoma; details: 10 µM
[10] = tested on: M14 melanoma; details: 10 µM unless noted
[11] = tested on: HCT-15 colon; details: 10 µM unless noted
[12] = tested on: HT29 colon; details: 10 µM unless noted
[13] = tested on: SNB-75 CNS; details: 10 µM unless noted
[14] = tested on: SNB-19 CNS; details: 10 µM unless noted
[15] = tested on: U251 CNS; details: 10 µM unless noted
[16] = tested on: PC-3 prostate; details: 10 µM unless noted
[17] = tested on: SK-MEL-5 melanoma; details: 10 µM unless noted
[18] = tested on: UACC-62 melanoma; details: 10 µM unless noted
[19] = tested on: LOX IMVI melanoma; details: 10 µM unless noted
[20] = tested on: SK-MEL-28 melanoma; details: 10 µM unless noted

Structure (SMILES) | growth [1] [%] | growth [2] | growth [3] [%] | growth [4] [%] | growth [5] | growth [6] [%] | growth [7] | growth [8] | growth [9] | growth [10] [%] | growth [11] | growth [12] | growth [13] | growth [14] [%] | growth [15] [%] | growth [16] | growth [17] | growth [18] [%] | growth [19] | growth [20] [%]
COc1ccc(S(=O)(=O)n2cc(C=O)c3ccccc32)c(OC)c1 | 103 | 14.4% | 79.7 | 95.5 | 95.3% | 73.6 | 99.9% | 78.6% | 82.5% | 52.8 | 40% | 107% | 75.3% | 85 | 52.8 | 66.3% | 67.3% | 63.1 | 64.3% | 83.8
O=C1/C(=C/c2ccc([N+](=O)[O-])cc2)SC(=Nc2ccccc2)N1Nc1ccccc1 | 63.5 | 17.8% | 90.3 | 54.7 | 58.9% | 73 | 87.1% | 65.1% | 89.7% | 80.1 | 39.3% | 42.3% | 73.2% | 60.2 | 44.4 | 62.1% | 92% | 55.8 | 19.3% | 83
CC(C)c1nn(-c2ccccc2)c(N2CCCCC2)c1/C=N/NC(N)=S | 95.3 | 82.9% | 104 | 107 | 75.5% | 88 | 77.6% | 88.7% | 106% | 113 | 70.8% | 81.4% | 61.6% | 92 | 97.9 | 82.5% | 87.5% | 92.5 | – | –
O=C1c2cc(Br)ccc2-n2c1nc1cc(Br)ccc1c2=O | 74.1 | 73.9% | 44.1 | 75.5 | 97.6% | 78 | 87% | 92.4% | 43.1% | 72.2 | 64.8% | 74.3% | 68.3% | 84.6 | 91.9 | 60.9% | 60.6% | 85.7 | 63.9% | 88.9
CCOC(=O)Nc1ccc(-c2nc(-c3cccc(O)c3)c(-c3ccnc(Br)c3)[nH]2)cc1 | 57.7 | 12.5% | 32.4 | 39.3 | -9.56% (active) | 39.9 | -14% (active) | 38.2% | 38.7% | 35.1 | 30.7% | 34.3% | 14.7% | 44.7 | 29.6 | 4.92% (active) | 23.6% | 24.3 | 14.5% | 46.9
C#CCOc1ccc(/C=N/Nc2nc(-c3cc(Cl)ccc3Cl)cs2)cc1 | 102 | 78.7% | 99.3 | 84.7 | 111% | 95.7 | 89.7% | 102% | 103% | 94.8 | 81.7% | 110% | 77.3% | 104 | 98.6 | 87.1% | 97.8% | 80.3 | 97.7% | 110
Nc1nc(-c2cccc([N+](=O)[O-])c2)c(N=Nc2cccc(Cl)c2)s1 | 63.6 | 30.1% | 93.1 | 47.3 | -11.4% (active) | 41.4 | 53% | 55.2% | 77.6% | 37 | 16.3% | 40.7% | 40.3% | 73.9 | 44.3 | 37.6% | 39.9% | 32.9 | 24.5% | 75.6
COc1ccc(OC)c(NC2=C(Cl)C(=O)C(C)=C(C)C2=O)c1 | 104 | 55.8% | 98.7 | 76.6 | 107% | 93.9 | 100% | 99% | 86.8% | 97.8 | 94.7% | 105% | 71.7% | 95.3 | 94.1 | 77.6% | 89.6% | 93.8 | 89.1% | 108
COc1cc2oc(-c3cccc(NC(=O)c4cc(NC(=O)[C@H](C)N)ccc4Cl)c3)cc(=O)c2c(OC)c1OC | 95.2 | 78.8% | 111 | 82.4 | 84.8% | 92.2 | 92.3% | 91.1% | 129% | 115 | 79.8% | 115% | 96.1% | 88.8 | 95.3 | 81.2% | 86% | 89.3 | 80.9% | 106
CCc1ccc(NC(=O)N[C@@H](Cc2cccc(F)c2)C(=O)N[C@@H]2C(=O)N3CCC[C@H]3C(=O)N3CCCC[C@H]3C(=O)N[C@@H](CO)C(=O)N3C[C@H](C)C[C@H]3C(=O)O[C@H]2C)c(F)c1 | 26.9 | 20.1% | 41.5 | 35.2 | -11.7% (active) | 30.6 | 15.8% | 39.8% | 16% | 21.4 | 15.1% | 36.1% | 26.4% | 28.1 | 30.9 | 17.5% | 0.508% (active) | 27.2 | 24.9% | 44.6
O=C(NCCNc1cc(-c2cn(-c3ccccc3)nc2-c2cccc(O)c2)ccn1)Nc1ccc(Cl)c(C(F)(F)F)c1 | 94.6 | 35.5% | 83 | 36 | 15.3% | 48.6 | 7.84% (active) | 40.2% | 89.6% | 48.3 | 2.46% (active) | 34.8% | 42.8% | 46.8 | 42.8 | 42.2% | 65.9% | 77 | 0.724% (active) | 42.1
CCn1c2ccc(/C=N/NS(=O)(=O)CCN(C)C)cc2c2cc(/C=N/NS(=O)(=O)CCN(C)C)ccc21 | 105 | 94.1% | 85.3 | 89.7 | 96.6% | 90.2 | 103% | 90.5% | 103% | 104 | 108% | 103% | 107% | 100 | 99.8 | 100% | -96.7% (active) | 98.6 | 98.6% | 106
CC(=O)Nc1cccc(-n2cnc3cc(-c4ccc(O)cc4)ccc32)c1 | 27.9 | 8.67% (active) | 73.7 | 61.1 | -6.91% (active) | 46.2 | 17.1% | -5.03% (active) | 79.6% | 53.2 | 24.8% | 28.2% | -31.7% (active) | 33.4 | 23.1 | 35.7% | 28.3% | 36.5 | 36.6% | 78
O=c1[nH]c2cc(Cl)ccc2n1C1CCN(c2ccc3nnc(Cl)n3n2)CC1 | 99.8 | 81.4% | 104 | 95.6 | 83.7% | 92.5 | 87.5% | 91% | 95.9% | 98.1 | 96.5% | 93.2% | 73.1% | 92.6 | 99.2 | 82% | 91.6% | 75.8 | 99.1% | 91.1
CCNC(=O)Oc1ccc(/C(=C(/C)c2ccccc2)c2ccc(OCCN3CCCC3)cc2)cc1 | 89.5 | 11.3% | 30 | 66.7 | 54.6% | 80.3 | 60.5% | 49.7% | -3.88% (active) | 24.3 | 46.5% | 9.61% (active) | 79.4% | 79 | 58.6 | 64.2% | 25.4% | 83.4 | 18.4% | 56.2
